“And” between values parts separate entries of the source, which are not always exact repeats. Equal entries are not always repeated. In all, about 5,500 compounds went through this assay and about 2,000 (36%) were called active. About 18% were inconclusive and are not listed. No stated cut-off is given here; in the data, active means normalized growth mostly below about 0.91 (no sharp cut-off); inconclusive means no clear call, values can overlap the other calls; inactive means mostly above about 0.92. This is one part of the list.
Test: chemical genetic growth profiling, strain panel (AID 1159580);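 further: tested at 20 µM; growth read once vehicle control cultures reached saturation at 30 °C; 1 = growth at the plate median or of vehicle wells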
Conditions: S. cerevisiae deletion strains, growth OD

Measured: normalized growth

Cc1onc(-c2c(Cl)cccc2Cl)c1C(=O)N[C@@H]1C(=O)N2[C@@H]1SC(C)(C)[C@@H]2C(=O)O
inactive: locus YAL013W, strain DEP1, stronger effect = lower value 1.02 | locus YAL021C, strain ccr4, stronger effect = lower value 0.969 | locus YAL026C, strain drs2, stronger effect = lower value 1.02 | locus YAL030W, strain snc1, stronger effect = lower value 0.994 | locus YBL061C, strain skt5, stronger effect = lower value 0.991 | locus YBR009C, strain hhf1, stronger effect = lower value 1 | locus YBR021W, strain FUR4, stronger effect = lower value 1.03 | locus YBR023C, strain chs3, stronger effect = lower value 0.986 | locus YBR171W, strain sec66, stronger effect = lower value 0.993 | locus YBR229C, strain ROT2, stronger effect = lower value 1.01 | locus YBR231C, strain swc5, stronger effect = lower value 0.963 | locus YBR279W, strain paf1, stronger effect = lower value 0.993 | locus YCL011C, strain gbp2, stronger effect = lower value 1.01 | locus YCL016C, strain dcc1, stronger effect = lower value 1.03 | locus YCL029C, strain bik1, stronger effect = lower value 0.996 | locus YCL069W, strain vba3, stronger effect = lower value 0.995 | locus YCR088W, strain abp1, stronger effect = lower value 0.975 | locus YDL005C, strain med2, stronger effect = lower value 0.995 | locus YDL035C, strain GPR1, stronger effect = lower value 1.04 | locus YDL040C, strain nat1, stronger effect = lower value 0.988 | locus YDL074C, strain BRE1, stronger effect = lower value 1.01 | locus YDL101C, strain DUN1, stronger effect = lower value 1.01 | locus YDL134C, strain PPH21, stronger effect = lower value 1.05 | locus YDL185W, strain tfp1, stronger effect = lower value 0.991 | locus YDL192W, strain arf1, stronger effect = lower value 0.993 | locus YDR001C, strain nth1, stronger effect = lower value 0.97 | locus YDR069C, strain doa4, stronger effect = lower value 0.991 | locus YDR101C, strain arx1, stronger effect = lower value 0.994 | locus YDR137W, strain rgp1, stronger effect = lower value 0.991 | locus YDR150W, strain NUM1, stronger effect = lower value 1.02 | locus YDR159W, strain sac3, stronger effect = lower value 0.975 | locus YDR162C, strain NBP2, stronger effect = lower value 1.02 | locus YDR195W, strain ref2 0.889 | locus YDR297W, strain sur2, stronger effect = lower value 0.973 | locus YDR318W, strain mcm21, stronger effect = lower value 0.995 | locus YDR334W, strain swr1, stronger effect = lower value 0.948 | locus YDR335W, strain msn5, stronger effect = lower value 0.967 | locus YDR388W, stronger effect = lower value 1 | locus YDR392W, strain spt3, stronger effect = lower value 1.12 | locus YDR502C, strain sam2, stronger effect = lower value 0.996 | locus YEL003W, strain gim4, stronger effect = lower value 0.973 | locus YEL037C, strain rad23, stronger effect = lower value 0.995 | locus YEL061C, strain CIN8 (second series), stronger effect = lower value 0.971 | locus YEL061C, strain CIN8, stronger effect = lower value 1.01 | locus YER015W, strain faa2, stronger effect = lower value 0.991 | locus YER016W, strain bim1, stronger effect = lower value 0.997 | locus YER110C, stronger effect = lower value 0.992 | locus YER111C, strain swi4, stronger effect = lower value 0.998 | locus YER155C, strain BEM2 (second series), stronger effect = lower value 0.973 | locus YER155C, strain BEM2, stronger effect = lower value 1.01 | locus YER167W, strain BCK2, stronger effect = lower value 1.02 | locus YFR010W, strain ubp6, stronger effect = lower value 0.97 | locus YGL078C, strain dbp3, stronger effect = lower value 1 | locus YGL086W, strain mad1, stronger effect = lower value 1.01 | locus YGL167C, strain pmr1, stronger effect = lower value 0.976 | locus YGL173C, strain kem1, stronger effect = lower value 0.961 | locus YGL227W, strain vid30, stronger effect = lower value 0.981 | locus YGL240W, strain doc1, stronger effect = lower value 0.951 | locus YGL248W, strain PDE1, stronger effect = lower value 1.01 | locus YGL253W, strain hxk2, stronger effect = lower value 1.02 | locus YGR078C, strain PAC10, stronger effect = lower value 1.01 | locus YGR135W, strain pre9, stronger effect = lower value 0.976 | locus YGR229C, strain SMI1, stronger effect = lower value 1.02 | locus YGR252W, strain gcn5, stronger effect = lower value 0.946 | locus YHR013C, strain ard1, stronger effect = lower value 1.02 | locus YHR027C, strain rpn1, stronger effect = lower value 0.997 | locus YHR030C, strain SLT2, stronger effect = lower value 1.01 and 1.06 | locus YHR079C, strain IRE1 (second series), stronger effect = lower value 0.989 | locus YHR079C, strain IRE1, stronger effect = lower value 1.02 | locus YHR094C, strain hxt1, stronger effect = lower value 0.994 | locus YHR129C, strain ARP1, stronger effect = lower value 1.02 | locus YHR142W, strain chs7, stronger effect = lower value 1.02 | locus YHR200W, strain rpn10, stronger effect = lower value 0.991 | locus YIL066C, strain RNR3, stronger effect = lower value 1.02 | locus YIL073C, strain SPO22, stronger effect = lower value 0.988 | locus YIL125W, strain kgd1, stronger effect = lower value 0.998 | locus YIR030C, strain dcg1, stronger effect = lower value 1.01 | locus YJL092W, strain hpr5, stronger effect = lower value 0.99 | locus YJL095W, strain BCK1 (second series), stronger effect = lower value 0.983 | locus YJL095W, strain BCK1, stronger effect = lower value 1 and 1.04 | locus YJL115W, strain asf1, stronger effect = lower value 0.979 | locus YJL129C, strain trk1, stronger effect = lower value 0.972 | locus YJL134W, strain LCB3, stronger effect = lower value 1.01 | locus YJL154C, strain vps35, stronger effect = lower value 0.978 | locus YJL164C, strain tpk1, stronger effect = lower value 1.02 | locus YJL166W, strain qcr8, stronger effect = lower value 0.957 | locus YJL168C, strain set2, stronger effect = lower value 0.988 | locus YJL187C, strain SWE1 (second series), stronger effect = lower value 1.01 | locus YJL187C, strain SWE1, stronger effect = lower value 0.987 | locus YJR043C, strain POL32, stronger effect = lower value 1.04
